Bioassay records: PubChem BioAssay, National Center for Advancing Translational Sciences (NCATS)
Lassa entry inh – qHTS for Inhibitors of binding or entry into cells for Lassa Virus; Lassa virus pseudotype entry inhibition, cell reporter; Potency, µM (doses to about 37.9 µM), for the others: top-dose activity change, negative = inhibition, usual class: inhibitors; 1.2% of 300,000 active; calls by dose curve; tested in HEK293 cells; also: potency is read from the fitted curve at half-maximal effect; nearly all actives have a fitted effect of over 50% in size
HCV inh – qHTS Assay for Inhibitors of Hepatitis C Virus (HCV) | Huh7.5.1 HCVcc-Cre infection, luciferase reporter, 44 h | Potency, µM (doses to about 41.8 µM), for inactives: top-dose activity change, negative = inhibition, usual class: inhibitors | 3.4% of 340,000 active; active = well fitted inhibition curve with a large enough effect; inconclusive = small, poorly fitted or top-dose-only effect, or another doubt; inactive = no such curve, though single readings can be large or run the other way; also: potency is read from the fitted curve at half-maximal effect
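HCVcc-Cre virus at an moi near 0.5 was added right after compound to cells cultured 4 h from seeding (1,000 cells/well). Luciferase activity was determined 44 h later, 15 min after substrate addition at RT.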
Marburg entry inh – qHTS for inhibitors of binding or entry into cells for Marburg Virus; Marburg virus pseudotyped entry inhibition, cell reporter; Potency, µM (doses to about 37.8 µM), for inactives: top-dose activity change, negative = inhibition, hits mostly inhibitors; 1.8% of 300,000 active; calls by dose curve; tested in HEK293 cells; also: potency is read from the fitted curve at half-maximal effect
HCMV antiviral – qHTS Assay for inhibitors of the human cytomegalovirus (HCMV) | HFF cells, HCMV-luciferase reporter, 72 h; active compounds read low | activity change, negative = inhibition, % at 57.5 µM | 4.5% of 410,000 active; in the data active = activity change below about -60%; inconclusive = no clear call, values can overlap the other calls; inactive = above about -39%
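HFF cells seeded 16 h at 37C, treated with compounds, infected with luciferase-reporter HCMV at MOI 1 PFU/cell; luciferase read at 72 h post infection, normalized to buffer-only and Salinomycin controls.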
FMDV antiviral – High Throughput Screening for Foot and Mouth Disease Virus Antivirals. Potency, µM (series often up to 57.9 µM), for inactives: at the highest dose activity change, negative = inhibition, usual class: inhibitors. AID 1159524, 2015. FMDV antiviral cell-based qHTS. 1.2% of 410,000 active; calls by dose curve; tested in HEK293T cells; also: read-out not given here; potency is read from the fitted curve at half-maximal effect; nearly all actives have a fitted effect of over 45% in size
* marks the source's active call; other numbers are inactive results; u = inconclusive; x = not tested or not shown; + = active, no number; [ ] = dose if it differs, or a comment. In the library only some 7.9% were active in any assay of this set; here they are far more common. % is scaled to controls: 0 for no effect and ±100 for the full control effect.

SMILES	Lassa entry inh	HCV inh	Marburg entry inh	HCMV antiviral	FMDV antiviral
O=c1ccc2ccccc2c2ccccc12	x	x	x	-99*	13µM*
Cc1ccc(NC2=C(N3CCOCC3)C(=O)c3ccccc3C2=O)cc1	u	u	u	4	x
Cc1c(C(=O)NCc2ccc3c(c2)OCCO3)sc(=O)n1Cc1ccc2c(c1)OCO2	x	x	x	u	-13%
CCC(=O)Nc1cccc(C(=O)N(Cc2ccccc2)Cc2ccccc2)c1	x	u	x	-10	-15%
CCc1ccc(CNC(=O)CCCn2ccc3cc(S(=O)(=O)N4CCCC4)ccc32)cc1	u	x	x	-89*	-32%
O=C(COc1ccc2c3c(c(=O)oc2c1)CCCC3)N1CCN(c2ccc(F)cc2)CC1	x	10µM*	x	0	-26%
CCOC(=O)CN1C(=O)[C@]2(OCCC=C[C@@H]2C)c2c(Br)cccc21	x	x	-20%[14.2 µM]	x	x
Cc1cnn(C(=O)c2cc(-c3ccccc3)nc3ccccc23)c1	22%	12%	1%	36	22%
Cc1ccc2c(c1)N(C(=O)CCC(=O)NCCCN1CCOCC1)CC(C)O2 (configuration not stated)	x	11%	x	-65*	-20%
COC(=O)c1cn(NC(=O)C2CCC(C)CC2)c(=O)c2ccccc12 (configuration not stated)	2%	-5%	-12%	23	-18%
CC(C)(O)c1ccccc1CC[C@@H](SCC1(CC(=O)O)CC1)c1cccc(/C=C/c2ccc3ccc(Cl)cc3n2)c1	x	u	x	x	-9%
CCOc1cccc2cc(-c3nc4ccc(C(=O)O)cc4[nH]3)c(=O)oc12	21%[46.1 µM]	x	x	47	11µM*
Cc1cc(OCCN2CCCCC2)nc2ccccc12	-18%	u	u	-5	-27%
CC(C)NC(=O)CC1(C)N=C(c2cccc3ccccc23)N(C)O1 (configuration not stated)	x	x	x	-12	x
C/[N+]([O-])=C\c1cccc(OCCN2CCN(c3ncc(C(F)(F)F)cc3Cl)CC2)c1	-17%[46.1 µM]	25µM*	u	-74*	u
CCN(CC)S(=O)(=O)c1ccc(Cl)c(NC(=S)NC(=O)C2CCCC2)c1	x	4µM*	x	u	20µM*
CCOC(=O)c1cc(-c2ccccc2)nc2nc(N(CC)CC)sc12	u	14µM*	u	-90*	-25%
O=C(c1cc(COc2ccc3ncccc3c2)on1)N1CCCC1	-10%	7.1µM*	u	u	-23%
C1=C(c2ccccc2)CCNC1	u	14%	u	55	-7%
O=C(Nc1ccc(S(=O)(=O)N2CCCCC2)cc1)c1ccc(Cl)nc1	x	u	x	-75*	40µM*
Nc1nc2c([N+](=O)[O-])cccc2s1	x	4%	x	27	-2%
CCN(CC)S(=O)(=O)c1ccc(-c2nnc(SCC(=O)N3c4ccccc4CC3C)n2CC)cc1 (configuration not stated)	u	u	u	u	20µM*
COc1cc2c(C(=O)N3CCN(C)CC3)c(C)n(-c3ccccc3)c2cc1Br	13%	1%	u	2	-8%
O=C(NCc1ccc(F)c(F)c1)c1cnc(N2CCN(CCc3ccccc3)C2=O)o1	x	x	x	3	x
Cc1ccc(CCc2nnc(SCC(=O)Nc3ccccc3Cl)n2-c2ccccc2)o1	u	-24%	u	-34	0%
SMILES	Lassa entry inh	HCV inh	Marburg entry inh	HCMV antiviral	FMDV antiviral
CC(=O)NC(c1ccccc1)c1cc(Cl)c2cccnc2c1O (configuration not stated)	u	10µM*	13µM*	-95*	-16%
COc1ccccc1N1CCN(C(=O)c2cc(C(C)(C)C)oc2C)CC1	-29%[46.1 µM]	-12%	10µM*	u	-16%
CCOC(=O)c1cc(-c2ccc3c(c2)OCCO3)n[nH]1	u	-20%	5.6µM*	27	-6%
COc1cccc(NC(=O)CN(C)C(=O)c2ccc(NC3CC3)c([N+](=O)[O-])c2)c1	-1%	-6%	-6%	-18	-16%
COCCOC(=O)c1c(C)oc2ccc(OC(=O)c3c(OC)cccc3OC)cc12	u	7.9µM*	u	-10	u
Cc1ccccc1NC(=O)Nc1cc(-c2ccccc2)nn1C	u	-15%	u	36	32%
O=[N+]([O-])c1ccc(NC(=S)NCc2ccncc2)cc1	1%[46.1 µM]	u	u	-19	-6%
CCN1CCN(c2ccc(S(=O)(=O)N3CCCCC3)cc2NC(=O)COc2ccc(Cl)c(C)c2)CC1	-2%[46.1 µM]	11µM*	u	17	-13%
CCCCNC(=O)c1nc2ccc(Br)cc2nc1-c1cccc(Br)c1	x	x	x	-6	x
COc1ccc(CCC(=O)NCc2ccc3c(c2)CCN3C(=O)c2ccccc2)cc1	9%[46.1 µM]	x	x	-36	-17%
C=C1CCC[C@]2(C)C[C@H]3OC(=O)C(CNC(C)CCCC(C)C)[C@H]3CC12 (some centres not stated)	u	u	u	-68*	-19%
COc1ccc(C2=NCCn3c2c2ccc(OC)cc2[n+]3[O-])cc1	x	x	x	32	x
CCN(CC)S(=O)(=O)c1cnccc1N1CCN(c2cccc(Cl)c2)CC1	u	-18%	u	-29	40µM*
CC1=C(C(N)=O)C(c2ccccc2Br)n2ncnc2N1 (configuration not stated)	5%[46.1 µM]	x	x	-2	-20%
CCCOc1ccc(C(=O)NNC(=S)NC(C)=O)cc1	u	u	u	-94*	10%
O=C(COc1ccc(Cl)cc1)Nc1ccccc1C(=O)NCc1cccnc1	-12%	-13%	u	-2	-24%
NC(=O)C1CC(=O)N(c2ccc(OCc3ccc(Cl)cc3)cc2)C1 (configuration not stated)	x	0%	x	64	72%
COc1ccc(Nc2nccc3c2cc(-c2cccc(F)c2)n3C)cc1OC	x	x	x	-28	x
CSc1ccc(Cn2c(C)c(C(=O)NCc3ccc4c(c3)OCCO4)sc2=O)cc1	x	x	x	-74*	u
O=C(CCc1nc(-c2ccccc2F)no1)Nc1ccc(Oc2ccccc2)cc1	u	u	-12%[46.1 µM]	-64*	u
CC(C)Cn1c(SC(C)C(=O)NCC2CCCO2)nc2ccc(Cl)cc2c1=O (configuration not stated)	x	-8%	x	-2	-19%
CN1CC[C@@]2(C)c3cc(O)ccc3N(C)C12 (some centres not stated)	8.2µM*	x	7.9µM*	x	x
CC(C)NC(=O)c1ccc2c(c1)N(CC(=O)Nc1ccccc1F)C(=O)C(C)(C)O2	u	-21%	0%	28	10%
Oc1ccccc1CN1CCCN(Cc2ccccc2O)C1	7.3µM*	8.9µM*	1.5µM*	16	3%
